The values that follow come from PubChem BioAssay AID449762 (Southern Research Specialized Biocontainment Screening …, 2010).

Structures are written as SMILES. In all, about 330,000 compounds went through this assay and about 1,900 (0.58%) were called active. Inconclusive results (about 4%) are left out. A selection follows. Results with a measured potency or affinity are listed apart. Values without a mark were called inactive. No stated cut-off is given here; in the data, inconclusive means inhibition above about 70% without an active follow-up result; inactive means below that.

This assay is described as follows: M. tuberculosis growth inhibition, HTS (AID 449762).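 Further: bacterial growth assessed after seven days of incubation.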 The settings on record: M. tuberculosis H37Rv growth inhibition, 7H9 media; at 25 µM; hits give high values.
`CCN(CC)C(=O)Oc1ccc2c(=O)c(-c3ccccc3)coc2c1`: the inhibition (as a rule, the relative decrease from the control value, in per cent) was 64.8%.

In the case of `COc1ccc(-c2coc3cc(OC(=O)N4CCOCC4)ccc3c2=O)cc1`, the inhibition was 10.6%.

For the molecule `CCOc1ccc(N(CC(=O)Nc2cc(C)cc(C)c2)S(C)(=O)=O)cc1`, the inhibition is 7.61%.

Take `N#C/C(=C/c1ccccc1[N+](=O)[O-])C(=O)NCc1ccco1`: the inhibition is -4.24%.

For `CCCCSC1=NN1c1nc(N)nc(C)c1CC`, the inhibition is -7.73%.

For `CC1CN(C(=S)c2cccc([N+](=O)[O-])c2)CC(C)O1` (stereo unspecified), the inhibition was -2.37%.

For the molecule `CC1CN(C(=O)c2cc([N+](=O)[O-])cc([N+](=O)[O-])c2)CC(C)O1` (stereo unspecified), the inhibition is -5.16%.

On to `Cc1nn(CC(C)C(=O)N2CCN(S(=O)(=O)c3ccc(Cl)cc3)CC2)c(C)c1C` (stereo unspecified), for which the inhibition was -2.72%.

Take `CCCCCCCCc1nc(SC(C)C(=O)O)n[nH]1` (stereo unspecified): the inhibition was -1.56%.

In the case of `COc1ccc(C2Nc3ccccc3NC3=C2C(=O)CC(C)(C)C3)c(OC)c1OC` (stereo unspecified), the inhibition is 8.53%.

In the case of `COc1ccc(-c2nnc(NC(=O)CS(=O)(=O)c3ccc(F)cc3)o2)c(OC)c1`, the inhibition was 7.17%.

For the molecule `COc1ccc(NC(=O)c2ccc([N+](=O)[O-])o2)cc1`, the inhibition was 6.03%.

With `COc1ccc(S(=O)(=O)N(C)CC(=O)NCc2ccco2)cc1Cl`, the inhibition was 2.22%.

As for `CCCn1nnc(NC(=O)COc2ccccc2Cl)n1`, the inhibition is -5.02%.

Take `CCCn1nnc(NC(=O)COc2ccc(C3CCCCC3)cc2)n1`: the inhibition is -1.63%.

As for `Cc1cc(C(=O)N(C)CC2CCCN(CCc3ccc(F)cc3)C2)c(C)o1` (stereo unspecified), the inhibition is -2.12%.

Turning to `N=C1c2ccccc2CN1NC(=O)COc1ccc(Cl)cc1`, the inhibition is -8.46%.

With `CCc1nn(CCCC(=O)N2CCc3ccccc3C2)c(=O)c2cc3occc3n12`, the inhibition is -0.11%.

`CCOc1ccc(-n2c(SCC(=O)Nc3ccc(C(=O)O)cc3)nc3ccccc3c2=O)cc1`: the inhibition was 1.72%.

Consider `CC(=O)c1ccc(NC(=O)CSc2cn[nH]n2)cc1`, for which the inhibition is 4.87%.

Consider `Cc1ccc(NC(=O)CSc2cn[nH]n2)cc1`, for which the inhibition was -2.03%.

On to `COc1cccc(NC(=O)CSc2nc(O)c(C)c(=O)n2-c2ccc(C)cc2)c1`, for which the inhibition is -11.9%.

`Cc1nnc(NC(=O)CSc2nnc(Cc3cccn3C)n2C)s1`: the inhibition was -5.68%.

Take `Cc1ccc(S(=O)(=O)N(C)C)cc1NC(=O)c1cccnc1Oc1ccccc1`: the inhibition was -2.85%.

Regarding `O=C(Nc1ccc2c(c1)OCO2)c1cnn2c1NC(c1ccco1)CC2C(F)(F)F` (stereo unspecified), the inhibition was -5.12%.

For `COc1ccc(-c2[nH]ncc2CN(C)Cc2ccccn2)c(OC)c1`, the inhibition is 4.69%.
